Results filed as inconclusive are left out. Active and inactive are the calls of the source. Calls follow the shape of the dose curve; as a rule, active = well fitted activation curve with a large enough effect in the signal ratio in the repeat runs (not every such curve was filed as active); inconclusive = weak or mixed curves; inactive = flat fitted curve, though single readings scatter; the % refers to the signal ratio.
Assay: qHTS assay to identify small molecule agonists of H2AX (AID 1224845)
Settings: CHO-K1 phospho-H2AX Ser139 HTRF, 3 h; series mostly up to 154 µM; activation (H2AX phosphorylation): at the top concentration
From the text: National Center for Advancing Translational Sciences [NCATS]
NIH Chemical Genomics Center [NCGC]
U.S. Environmental Protection Agency [EPA]
National Institutes of Environmental Health Sciences [NIEHS]
National Toxicology Program [NTP]
U.S. Food and Drug Administration [FDA]
HTRF phospho-H2AX (Ser139) assay (Cisbio Bioassays, US) enables the quantitative detection of the histone variant H2AX when phosphorylated on serine 139. When double-stranded DNA breaks, either by ionizing radiation or endogenous physiological processes, H2AX becomes phosphorylated at Ser139. This phospho-Ser139 serves as a sensitive biomarker for the detection of such breaks, localizing the site of DNA repair. So, HTRF phospho-H2AX Ser139 is a pertinent assay to study genome stability, the cell cycle, DNA repair, and it serves as a biomarker for cancer, and to understand aging. Wild type CHO-K1 cells were used to identify the inducers of Phospho-H2AX Ser 139 from the Tox21 10K compound collections.
Tox21 Assay Protocol Summary:
The CHO-K1 cells suspended in culture medium containing 10% FBS were dispensed at 1000 cells/ 3 ul/well in 1536-well white wall/solid bottom plates (Greiner Bio-One North America, NC) using a Multidrop Combi (Thermo Fisher Scientific Inc., Waltham, MA). After the assay plates were incubated at 37C overnight, 23 nl of compounds at 15 concentrations (from 5-48 columns) or positive control (from 1 to 4 columns) were transferred to the assay plates using a Pintool station (Wako, San Diego, CA) into each well resulting in a final DMSO concentration of 0.76%. After 3hr incubation at 37C, 1 uL/well Supplemented Lysis buffer (diluted 100 fold blocking reagent in lysis buffer) (HTRF Phospho-H2A.X (S139) Assay kit from Cisbio US Inc., Bedford, MA) was added using a Flying Reagent Dispenser (FRD) (Aurora Discovery, CA). After 10sec spin at 1000 rpm in a plate centrifuge, the assay plates were incubated at room temperature for 30 min. Then followed by the addition of 1 uL/well detection buffer (containing a mixture of two antibodies, one labeled with cryptate, Anti pH2AX (S139)-K and another labeled with d2, Anti H2AX-d2) using FRD. After incubation at room temperature for 24 hr, the time resolved fluorescence at excitation 320 nm and emissions at 665 nm and 620 nm was measured using an Envision plate reader (PerkinElmer, Waltham, MA).
% is scaled to controls: 0 for no effect and ±100 for the full control effect; potency is read from the fitted curve at half-maximal effect.

SMILES	activation (H2AX phosphorylation)	Potency
O=[N+]([O-])c1cccc2cccnc12	-1.21% (inactive)	
CC1(C)COP(Oc2ccccc2)OC1	4.45% (inactive)	
Cc1ncc2n1-c1ccc(Cl)cc1C(c1ccccc1F)=NC2	1% [at 70.9 µM] (inactive)	
c1cc2c(c(N3CCNCC3)c1)OCCO2	-0.0208% [at 70.9 µM] (inactive)	
CCC#N	0.0935% (inactive)	
CCN(Cc1ccc(Cl)nc1)/C(=C/[N+](=O)[O-])NC	-0.36% [at 70.9 µM] (inactive)	
CCOC(=O)/C=C(C)/C=C/C[C@@H](C)CCCC(C)C		113 µM (active)
CNC(=O)Oc1ccc(N(C)C)c(C)c1	0.201% (inactive)	
CCCCCCI	2.25% (inactive)	
O=C(O)C(Br)CBr (stereo not given)	3.7% (inactive)	
CCCCN(CCCCO)N=O	-1.39% (inactive)	
BrCCCCCCBr	3.22% (inactive)	
CN1CCC(O)(c2ccc(F)cc2)C(C(=O)c2ccc(F)cc2)C1 (stereo not given)	0.537% [at 70.9 µM] (inactive)	
CCC(=O)c1ccccc1	-2.71% (inactive)	
ClC(Br)Br	0.48% (inactive)	
CC1=NNC(=O)N(/N=C/c2cccnc2)C1	-2.4% (inactive)	
Oc1c(Cl)cccc1Cl	-1.03% (inactive)	
C[N+](=O)[O-]	-2.34% (inactive)	
ClC(Cl)C(Cl)Cl	0.696% (inactive)	
CCCSP(=O)(OCC)Oc1ccc(Br)cc1Cl (stereo not given)	0.87% [at 70.9 µM] (inactive)	

SMILES	activation (H2AX phosphorylation)	Potency
CC1COC2(c3ccccc3Cl)c3cc(Cl)ccc3NC(=O)CN12 (stereo not given)	-3.23% [at 70.9 µM] (inactive)	
CC(C)(C)NCC(O)c1cc(Cl)c(N)c(Cl)c1 (stereo not given)	-2.84% [at 70.9 µM] (inactive)	
N#CCNCC#N	-2.99% (inactive)	
Cc1coc2c1CCC(C)C2 (stereo not given)	-1.04% (inactive)	
COc1cc(OC)nc(NC(=O)NS(=O)(=O)c2ncccc2OCC(F)(F)F)n1	0.582% (inactive)	
O=C(O)c1cccc(Cl)c1	-1.3% (inactive)	
CC(C)CP(=S)(S)CC(C)C	2.63% (inactive)	
C[N+](C)=CCl	-1.53% (inactive)	
CC1(C(=O)Nc2ccc(O)c(Cl)c2Cl)CCCCC1	-0.297% (inactive)	
OCCSCSCCO	0.131% (inactive)	
C[C@]1(O)CC[C@H]2[C@@H]3CCC4=CC(=O)CC[C@]4(C)[C@@]3(F)[C@@H](O)C[C@@]21C	-1.22% (inactive)	
CNNC	0.133% (inactive)	
N#CC(O)c1ccccc1 (stereo not given)	-1.44% (inactive)	
CSc1ccc(C(=O)C(C)(C)N2CCOCC2)cc1	-2.07% (inactive)	
NC(=O)O	0.634% (inactive)	
O=NN1CCN(N=O)CC1	-1.87% (inactive)	
CCC(=O)C(CCN(C)C)(c1ccccc1)c1ccccc1	-1.08% [at 70.9 µM] (inactive)	
CC(Cl)(Cl)[N+](=O)[O-]	-1.23% (inactive)	
CCC(C)(C)c1cc(-n2nc3ccccc3n2)c(O)c(C(C)(C)CC)c1	6.61% (inactive)	
COc1ccc2c(c1OC)CN1CCc3cc4c(cc3C1C2)OCO4 (stereo not given)	-0.801% [at 70.9 µM] (inactive)	
